Data: PubChem BioAssay AID686978 (National Center for Advancing Translational Sciences (NCATS), 2013)
About 64,000 (15%) of roughly 420,000 compounds were called active. Not shown: some 27% with an inconclusive outcome. Calls follow the shape of the dose curve; as a rule, active = well fitted inhibition curve with a large enough effect; inconclusive = small, poorly fitted or top-dose-only effect; inactive = flat fitted curve, though single readings scatter. These entries were drawn from the full list.

assay: qHTS for Inhibitors of human tyrosyl-DNA phosphodiesterase 1 (TDP1): qHTS in cells in absence of CPT; conditions: DT40 Tdp1-/- hTDP1 cells, no CPT, ATP luminescence, 48 h; activity change, negative = growth inhibition: at 46.2 µM (top of the series); also: nearly all actives have a fitted effect of over 55% in size
Method in brief: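 Chicken DT40 Tdp1-/- cells complemented with human TDP1, screened without camptothecin (DMSO vehicle only), 400 cells/well. Compounds pin-transferred, cells incubated at 37 °C for at least 48 hr. Growth read as ATP-dependent luminescence (CellTiter-Glo, 30 min at RT).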
% is scaled to controls: 0 for no effect and ±100 for the full control effect; potency is read from the fitted curve at half-maximal effect.

Compound	Potency	activity change, negative = growth inhibition
CC(=O)Oc1cccc(N2C(=O)C3CC=C(Cl)CC3C2=O)c1 (centres undefined)		-2.61% (inactive)
Cc1ccc(CNC(=O)C(=O)c2cn(CC(=O)N3CCOCC3)c3ccccc23)cc1		13.1% (inactive)
Cc1ccc(NC(=O)OCCNC(=O)c2ccncc2)cc1		-1.06% (inactive)
COc1cccc(OCc2cc(C(=O)N3CCN(C(=O)c4ccco4)CC3)no2)c1		-24.7% (inactive)
CCN1CCN(c2cc(C)c3cc(NC(=O)c4cc(Cl)ccc4OC)ccc3n2)CC1	4.11 µM (active)	
Cc1cccc(C(=O)NCC(=O)OCC(=O)N(C)CC(=O)Nc2ccccc2Cl)c1		-9.68% (inactive)
O=C(c1ccco1)N1CCN(CCOc2ccccc2)CC1		-12.4% (inactive)
Cc1cc(C(=O)OC(C)C(=O)Nc2cccc(S(=O)(=O)N3CCOCC3)c2)c(C)o1 (centres undefined)		-31.2% (inactive)
N#Cc1nc(/C=C/c2ccc(F)cc2)oc1NC1CCCCC1		-30% (inactive)
O=C(Nc1ccccc1)OCc1cc(-c2ccc(Cl)cc2)on1		-8.65% (inactive)
Cc1ccc(S(=O)(=O)N(C)c2ccc(OCC(=O)OCc3ccc(C#N)cc3)cc2)cc1		-1.54% (inactive)
COc1ccccc1N1CCN(c2ncnc3onc(-c4ccc(F)cc4)c23)CC1	18.4 µM (active)	
C/C=C/C(=O)OCC(=O)Nc1ccc(F)cc1Cl		2.04% (inactive)
O=C1/C(=C\c2cccnc2)CN(Cc2ccccc2)C/C1=C\c1cccnc1	1.64 µM (active)	
COC(=O)c1ccc(OCC(=O)NC(C)(C)C)cc1		3.15% (inactive)
O=C1c2ccccc2S(=O)(=O)N1Cc1c(F)cccc1Cl		-21.6% (inactive)
CC(C)(C)c1ccc(C(CC(=O)O)NS(=O)(=O)Cc2ccccc2)cc1 (centres undefined)		12.1% (inactive)
CCCCCC(O)c1cccc(OCc2ccc3ccccc3n2)c1 (centres undefined)		-7.93% [at 4.12 µM] (inactive)
C=CCN(C(=O)Nc1ccc2c(c1)nc(C)n2C)c1ccccc1		-6.75% (inactive)
CCCn1c(SCC(N)=O)nnc1C(C)C		-8.78% (inactive)
CCC1CCc2c(sc(NC(C)=O)c2C#N)C1 (centres undefined)		-4.74% (inactive)
CCOC(=O)COn1c(=O)c(-c2ccc(OCC)cc2)[n+]([O-])c2ccccc21		-0.585% (inactive)
N=c1n(CCc2ccccc2)c2ccccc2n1Cc1ccccc1F	5.17 µM (active)	
Cc1ccc(S(=O)(=O)NCc2cn3ccsc3n2)c(C)c1		-25.2% (inactive)
COc1cccc(N(CC(=O)N2CCc3ccccc3C2)S(C)(=O)=O)c1		5.09% (inactive)
COc1ccc(CCNC(=O)CCCCn2c(=O)[nH]c3ccccc3c2=O)cc1OC		-11% (inactive)
COc1ccc(CN2CCCC(CNC(=O)c3ccc(F)cc3)C2)cc1OC (centres undefined)		-13.6% (inactive)
Cc1ccc(CNC(=O)CCC(=O)N2Cc3ccccc3Oc3ncccc32)cc1		-21.9% (inactive)
COc1ccc(CN(C)C(=O)c2cc(-c3ccc(C)cc3C)nc3ccccc23)c(OC)c1OC	11.6 µM (active)	
